The list is not random: actives were taken first. Their share in the collection is about 11%.
Luciferase inh – Firefly luciferase inhibition profiling of diverse chemical library using quantitative high-throughput screening | actives 2.5% (n = 76,000) | AID 1347043, 2019 | Potency, µM (doses to about 115 µM), most hits filed as inhibitors | purified P. pyralis luciferase, luminescence, biochemical | Luciferin 4-monooxygenase (Photinus pyralis), P08659; further: nearly all actives have a fitted effect of over 65% in size
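Purified P. pyralis luciferase (10nM final) in 50mM Tris acetate pH 7.5, 10mM Mg acetate, 0.01% Tween-20, 0.05% BSA with 10uM D-luciferin and 10uM ATP. Compounds titrated qHTS. Luminescence imaged on CCD.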
hNpr1 antagonist – Natriuretic polypeptide receptor (hNpr1) antagonism - Primary qHTS | Atrial natriuretic peptide receptor 1 (Homo sapiens), P16066 | HEK293 hNpr1 GloSensor cGMP, ANP-stimulated luminescence | Potency, µM (highest dose often 46.3 µM), for inactives: at the top dose activity change, negative = inhibition, usual class: inhibitors | actives 1.6% (n = 76,000) | AID 1347048, 2019; calls by dose curve; further: nearly all actives have a fitted effect of over 60% in size
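Compound pre-incubated 30 min at room temperature on GloSensor-loaded HEK293 cells stably carrying hNpr1 and the pGS-40F cGMP biosensor. Stimulation uses hNppA at 0.1 nM final; luminescence is taken at baseline and 20 min post-agonist.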
3T3 cytotox – Cytotoxic Profiling in NIH 3T3 Cell Line of Diverse Libraries Using Quantitative High-Throughput Screening. NIH 3T3 viability, CellTiter-Glo ATP luminescence, 48-72 h. Potency, µM (doses to about 96.7 µM), for the others: top-dose activity change, negative = cytotoxicity, actives largely listed as inhibitors. actives 4.3% (n = 94,000); further: nearly all actives have a fitted effect of over 55% in size
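Cytotoxicity was measured by CellTiter-Glo ATP luminescence after 48 or 72 h compound exposure at 37 °C. Mouse NIH 3T3 fibroblasts were seeded at 400 cells/well and dosed by 23 nL pin transfer.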
HEK293 tox – Cytotoxic Profiling in HEK 293 Cell Line of Diverse Libraries Using Quantitative High-Throughput Screening. actives 6.6% (n = 94,000). AID 1345083, 2018. Potency, µM (titrated, usually from 115 µM), for inactives: top-dose activity change, negative = cytotoxicity, usual class: inhibitors. HEK 293 viability, ATP luminescence (CellTiter-Glo), 48-72 h; further: nearly all actives have a fitted effect of over 60% in size
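Pintool-delivered compounds were incubated with HEK 293 cells (250 cells/well) at 37 degree Celsius for 48 or 72 hr. ATP-dependent luminescence (CellTiter-Glo) then reported remaining viable cells.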
Numbers without * were called inactive; [ ] = another dose, or the depositor's remark. Unless noted, the call rests on the fitted dose curve; in most records, active means well fitted curve in the direction sought with a large enough effect; inconclusive means small, poorly fitted or top-dose-only effect, or another doubt; inactive means no such curve, though single readings can be large; an effect the other way counts as inactive or inconclusive. On the % scale 0 is the no-effect control and ±100 the full control effect; potency means the concentration at half of the fitted maximal effect.

Results for C[C@@H]1CN(C(=O)Cc2cccnc2)C[C@H]1c1nc(-c2ccncc2)no1 ?
Luciferase inh: inactive; hNpr1 antagonist: 3%; 3T3 cytotox: inactive; HEK293 tox: 15%

What do the screens show for `C=CCNC(=O)[C@@H]1Cc2c[nH]c3cccc(c23)[C@H](CC(C)C)N1`?
Luciferase inh: inactive; hNpr1 antagonist: 4%[70.6 µM]; 3T3 cytotox: inconclusive; HEK293 tox: inconclusive

Results for COc1ccc(-c2cn3cc(C(=O)NCCc4ccccc4F)nc3s2)cc1 ?
3T3 cytotox: -22%; HEK293 tox: -14%

How did Cc1ccc(NC(=O)c2ccc3c(c2)N(C)C2CCCCCN2C3=O)cc1C (centres undefined) do in these assays?
Luciferase inh: inconclusive; hNpr1 antagonist: inconclusive; 3T3 cytotox: inconclusive; HEK293 tox: 45µM*

How did c1ccc([C@@H]2C[C@@H]3C[C@H](N4CCNCC4)C[C@@H]3CO2)cc1 do in these assays?
3T3 cytotox: -30%; HEK293 tox: inconclusive

Results for O=C(NCc1ccccn1)c1ccc2nnc(Cc3ccc(Cl)cc3)n2c1 ?
3T3 cytotox: -21%; HEK293 tox: inactive

Results for O=C(NCCc1ccccc1F)c1cc(Br)cn2ccnc12 ?
Luciferase inh: 16µM*; hNpr1 antagonist: -3%; 3T3 cytotox: inconclusive; HEK293 tox: inconclusive

Results for O=C(Nc1ccccc1)c1nc2c(o1)CCN(Cc1ccc(F)c(Cl)c1)CC2 ?
Luciferase inh: 8.9µM*; hNpr1 antagonist: 4µM*; 3T3 cytotox: inconclusive; HEK293 tox: inconclusive

How did COC(=O)CNC(=O)c1nc2sccn2c1-c1ccc(OC)cc1 do in these assays?
3T3 cytotox: -13%[138 µM]; HEK293 tox: -10%[172 µM]

How did CN(C)C(=O)c1cccc2c1CCN2C(=O)C1CC1 do in these assays?
Luciferase inh: inactive; hNpr1 antagonist: 14%; 3T3 cytotox: -10%; HEK293 tox: 6%

Results for CN1CCN(c2cc(=O)c3ccnc(-c4ccc(CO)cc4)c3o2)CC1 ?
Luciferase inh: inactive; hNpr1 antagonist: 5%[70.6 µM]; 3T3 cytotox: inconclusive; HEK293 tox: inactive

Results for CCOC(=O)c1cccc(NC(=O)c2ccc3c(c2)N(C)C2CCCCCN2C3=O)c1 (centres undefined) ?
Luciferase inh: inconclusive; hNpr1 antagonist: -18%; 3T3 cytotox: inconclusive; HEK293 tox: 32µM*

Results for COc1ccc(CN2Cc3cc(NC(=O)c4ccc5c(c4)OCO5)ccc3OC(C)C2=O)cc1 (centres undefined) ?
Luciferase inh: inactive; hNpr1 antagonist: -23%; 3T3 cytotox: inconclusive; HEK293 tox: 22µM*

Results for CNC(=O)c1ccc2nc(-c3cccc(C)n3)oc2c1 ?
3T3 cytotox: inconclusive; HEK293 tox: -29%

What do the screens show for `C[C@H](C(=O)N1Cc2ccccc2CC2(CCN(CC3CCNCC3)CC2)C1)c1ccccc1`?
3T3 cytotox: 14µM*; HEK293 tox: inconclusive

How did COc1ccc(C(=O)N[C@@H]2CN(Cc3ccccc3)C[C@H]2CN(C)C)cc1F do in these assays?
3T3 cytotox: 20µM*; HEK293 tox: 6.3µM*

What do the screens show for `N#Cc1cccc(-c2c(C(=O)NCc3ccc(Cl)cc3)nc3sccn23)c1`?
3T3 cytotox: 35µM*; HEK293 tox: inconclusive

Results for Cc1c(Cl)cccc1NC(=O)Nc1cccc(-c2nnc3n2CCCC3)c1 ?
Luciferase inh: inactive; hNpr1 antagonist: 0%; 3T3 cytotox: -1%; HEK293 tox: -18%

What do the screens show for `O=C(NC1CCCNC1)C1CCN(c2nc(-c3ccccc3)nc3c2CCC3)CC1` (centres undefined)?
Luciferase inh: inactive; hNpr1 antagonist: 2%; 3T3 cytotox: 45µM*; HEK293 tox: inconclusive

How did CSc1ccc(NC(=O)c2cc3c(N4CCSCC4)nc(C)cn3n2)cc1 do in these assays?
Luciferase inh: inactive; hNpr1 antagonist: -17%; 3T3 cytotox: inconclusive; HEK293 tox: inconclusive

How did O=C(Nc1cccc(F)c1)C1CCCN(Cc2cccc(-c3cccs3)c2)C1 (centres undefined) do in these assays?
3T3 cytotox: inconclusive; HEK293 tox: 32µM*

How did CC(=O)NCCNC(=O)c1cccc(-c2ccc(C(F)(F)F)cc2)c1 do in these assays?
3T3 cytotox: -35%; HEK293 tox: -17%

What do the screens show for `COc1cc(OC)cc(N2C(=O)[C@@H]3C[C@@H](NC(=O)c4ccc(SC)cc4OC)CCN3C2=O)c1`?
Luciferase inh: inactive; hNpr1 antagonist: -5%; 3T3 cytotox: -33%; HEK293 tox: -8%

Results for COC1CN(c2cccc(F)c2)C12CCN(C(=O)NC1CCCCC1)CC2 (centres undefined) ?
Luciferase inh: inactive; hNpr1 antagonist: 2%; 3T3 cytotox: inconclusive; HEK293 tox: 45µM*

How did CN(C)c1ccc(CN2CCNc3cc(Nc4ccccc4)ncc3C2)cc1 do in these assays?
Luciferase inh: inactive; hNpr1 antagonist: -18%[70.6 µM]; 3T3 cytotox: 56µM*; HEK293 tox: inconclusive

What do the screens show for `COc1ccc(-c2cc(N3CCCC(NC(=O)c4cc(C)cc(C)c4)C3)n[nH]2)cc1` (centres undefined)?
Luciferase inh: inconclusive; hNpr1 antagonist: -17%; 3T3 cytotox: 40µM*; HEK293 tox: 45µM*

What do the screens show for `CC(=O)c1cc(CN2CCCCC(N)C2)cs1` (centres undefined)?
Luciferase inh: inactive; hNpr1 antagonist: -1%; 3T3 cytotox: -2%; HEK293 tox: inactive

How did Cc1noc(C)c1Cn1cc2c3c(cccc31)[C@H](CC(C)C)N[C@H](C(=O)NC1CCC1)C2 do in these assays?
Luciferase inh: inactive; hNpr1 antagonist: 0%[70.6 µM]; 3T3 cytotox: inconclusive; HEK293 tox: 40µM*

What do the screens show for `CC(=O)NC[C@@H]1C=C(C)[C@H](Cc2nnc(-c3cncn3C)o2)C[C@H]1C(C)C`?
Luciferase inh: inactive; hNpr1 antagonist: 13%[70.6 µM]; 3T3 cytotox: -10%[174 µM]; HEK293 tox: -9%[172 µM]

Results for O=C(NC1CCN(Cc2ccc(-c3ccsc3)cc2)C1)c1ccc(Cl)cc1 (centres undefined) ?
3T3 cytotox: -25%; HEK293 tox: -14%

What do the screens show for `c1cncc(-c2nc3c(c(NCc4ccccc4-n4ccnc4)n2)CNC3)c1`?
Luciferase inh: inactive; hNpr1 antagonist: 5%; 3T3 cytotox: -5%; HEK293 tox: -16%

Results for CN1C[C@@H](NC(=O)CC(C)(C)CC(=O)O)C[C@H]1c1nc(-c2ccc3c(c2)OCO3)no1 ?
Luciferase inh: 50µM*; hNpr1 antagonist: 4%[70.6 µM]; 3T3 cytotox: -1%[174 µM]; HEK293 tox: 2%[172 µM]

How did COc1ccc(C(=O)N2CCn3c(nn(-c4ccc(OC)cc4)c3=O)C2)cc1 do in these assays?
3T3 cytotox: inconclusive; HEK293 tox: -5%

Source: PubChem BioAssay (National Center for Advancing Translational Sciences (NCATS))
